Data published in the supplement of paper PMC9433436.
± gives the standard deviation of the averaged measurements. In all, about 4,100 sequences were measured (“relative kcat/Km (krel) vs genomic leader AAAGAU”: median about 1.7, highest 2% from about 6.5 on). Only a selection was taken, and the highest values are over-represented in it overall.

Target: T1, E. coli RNase P holoenzyme (M1 P RNA + rnpA protein) (UniProt P0A7Y8)
T1 sequence: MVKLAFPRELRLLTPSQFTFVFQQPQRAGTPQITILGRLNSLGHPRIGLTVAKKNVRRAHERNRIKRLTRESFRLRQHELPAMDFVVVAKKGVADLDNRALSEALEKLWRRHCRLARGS
Assay: relative kcat/Km (krel) vs genomic leader AAAGAU (relative (reference leader = 1)); higher = faster RNase P cleavage
Protocol: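 HTS-Kin: a pool of ptRNA-Met (21C construct) with all 4096 combinations of 5' leader nucleotides N(-6) to N(-1) was processed in vitro by E. coli RNase P (P RNA + rnpA/C5 protein) under multiple-turnover conditions at 37 C, pH 8, 17.5 mM MgCl2. Residual substrate was Illumina-sequenced at several fractions reacted, and relative kcat/Km (krel) was computed by internal competition kinetics, calibrated to the genomic leader (AAAGAU = 1). The listed hexamer is the varied N(-6)..N(-1) leader (DNA letters), and it sits between a fixed 5' stem-loop flank (GCAUGCACGAAAGUGCGUGCUAUGAA) and the mature tRNA-Met starting GGCUACGUAGCUCAGUUGG. Two technical replicates are averaged.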

[1] = fraction of substrate reacted: ~9-10% (9.79% repeat 1, 9.1% repeat 2)
[2] = fraction of substrate reacted: ~13-16% (15.68% repeat 1, 13.17% repeat 2)
[3] = fraction of substrate reacted: ~26-29% (28.66% repeat 1, 26.4% repeat 2)

Sequence	relative kcat/Km [1]	relative kcat/Km [2]	relative kcat/Km [3]
CATTCA	2.03 ± 0.96	2.26 ± 0.27	2.76 ± 0.83
TAACCG			0.9 ± 0.51
CACATT	3.5 ± 1.3	4.74 ± 0.66	6.23 ± 2.3
CACACT	2.56 ± 0.39	3.16 ± 0.72	4.82 ± 1.5
TCTCAC	3.41 ± 1.3	4.45 ± 1.3	6.16 ± 2.3
CATTTG			1.49 ± 0.39
TATTGT	0.735 ± 0.4		
TAATTA	2.15 ± 1.5	2.05 ± 0.57	2.99 ± 1.1
ATCTTG		1.15 ± 0.053	2.716 ± 0.019
CTCGCT	1.9 ± 0.4	2.61 ± 0.72	3.67 ± 0.94
TCATAG	1.97 ± 1.4	1.66 ± 0.34	3.6 ± 0.47
CGGACC	0.889 ± 0.39	0.714 ± 0.41	0.577 ± 0.38
TACATA	3.93 ± 2	4.55 ± 0.65	6.5 ± 2.8
GTTTAA	3.62 ± 0.62	4.49 ± 0.5	6.31 ± 3
ATCGTA	3.1 ± 0.36	3.67 ± 0.92	5.45 ± 2.6
CATTAG	2.22 ± 1.2	2.26 ± 0.59	4.08 ± 1.1
TTTGGG			1.56 ± 1.5
GCCAAC	1.34 ± 0.25	1.28 ± 1.1	3.94 ± 1
AAGGGT			0.872 ± 0.84
TACTTT	3.77 ± 1.4	4.69 ± 0.54	6.8 ± 3.1
CTCTGT	0.825 ± 0.31	1.81 ± 1.4	2.05 ± 1.6
CACAAG	1.66 ± 0.94	1.78 ± 0.81	3.72 ± 0.99
AGTTAC	3.18 ± 1.6	5.31 ± 0.22	7.26 ± 2.7
TGTTCT	1.986 ± 0.0021	2.58 ± 0.73	4.41 ± 1.8
TCCTTC	3.75 ± 1.2	4.99 ± 0.72	6.44 ± 2.3
TACCAG	2.73 ± 1.4	2.64 ± 1.1	4.81 ± 1.2

Sequence	relative kcat/Km [1]	relative kcat/Km [2]	relative kcat/Km [3]
GGATAT	1.83 ± 0.13	2.63 ± 0.49	3.4 ± 1.9
GCGAGA	1.04 ± 0.47		1.63 ± 0.017
CACGCT	1.83 ± 0.24	2.25 ± 0.6	3.03 ± 0.94
TTTAGA	2.52 ± 0.65	3.74 ± 0.44	5.73 ± 2.2
CTTTAC	4.38 ± 1.7	4.59 ± 1.3	6.2 ± 1.9
GGATCA	0.973 ± 0.2	1.04 ± 0.42	1.53 ± 0.71
ATCTGA	3.86 ± 1.9	3.98 ± 0.23	6.19 ± 2.2
ATCTCT	3.47 ± 1.2	4.36 ± 0.18	6.18 ± 2.7
CTCTAT	4.59 ± 0.51	6.38 ± 1.7	9.17 ± 4
ATCGCT	2.5 ± 0.7	2.34 ± 0.31	3.27 ± 0.6
GGCACA	1.43 ± 0.55	1.26 ± 0.95	2.08 ± 0.64
CACGGA			0.766 ± 0.63
ACTGGA	0.346 ± 0.015		
TTCAAT	4.1 ± 1.6	5.53 ± 0.71	9.07 ± 3.9
GAATAT	2.99 ± 0.33	4.3 ± 0.79	6.29 ± 3.4
TGTAGG		0.426 ± 0.27	1.61 ± 0.48
CACTGC	3.89 ± 1.6	4.53 ± 1.3	6.06 ± 1.9
CTCCTT	3.67 ± 1.4	4.28 ± 0.77	6.06 ± 2.3
GAGAGT	0.122 ± 0.072	1.48 ± 0.097	
CTCTTT	3.59 ± 0.8	4.98 ± 1.2	7.01 ± 3
TCGGAA	1.2 ± 1.2	1.23 ± 0.93	1.33 ± 0.09
ATCAAA	3.96 ± 1.9	5.34 ± 0.78	7.44 ± 3.2
TTCAAC	4.99 ± 1.6	6.12 ± 0.93	8.94 ± 3.2
ATCGCA	3.36 ± 1	4.58 ± 0.2	6.35 ± 2.8
TTCCAG	2.51 ± 1.5	3.27 ± 0.64	5.49 ± 1.9
AATTTA	1.65 ± 0.69	1.63 ± 0.14	2.33 ± 0.76

Sequence	relative kcat/Km [1]	relative kcat/Km [2]	relative kcat/Km [3]
GCCTGG			0.776 ± 0.2
TTCCCA	2.74 ± 1.8	4.27 ± 0.3	4.97 ± 1.5
CTAAAA	2.15 ± 0.51	2.43 ± 0.18	2.89 ± 0.88
CGGACA	0.696 ± 0.1	0.739 ± 0.49	0.747 ± 0.23
CCCTAC	4.32 ± 1.6	5.08 ± 2.3	7.32 ± 3.6
CTCAAC	3.75 ± 0.14	5.06 ± 1.2	7.63 ± 3.4
GGCCGC	1.55 ± 0.064	1.97 ± 0.17	3.73 ± 0.94
TGCGCA	2 ± 0.91	1.69 ± 0.53	2.46 ± 0.77
GTCACT	3.36 ± 0.97	3.29 ± 0.15	6.31 ± 2.5
TTCCCT	3.18 ± 0.59	4.37 ± 1.1	6.18 ± 2.6
TGTTGC	2.72 ± 0.32	2.95 ± 0.082	4.88 ± 1.9
CGACGT		2.25 ± 1.1	2.36 ± 1.5
CCGCAG			1.14 ± 1.1
ATAACA	0.435 ± 0.37	0.897 ± 0.17	1.43 ± 0.58
GTCTCG	2.29 ± 1.9	2.35 ± 0.054	4.3 ± 1.1
TTAATA	1.94 ± 0.59	2.09 ± 0.08	2.85 ± 1
AAGATG			0.939 ± 0.44
ACCGAA	3.81 ± 1.6	4.31 ± 1	6.81 ± 3
CGGACG	1.05 ± 1.1		0.906 ± 0.41
TCGCAA	2.14 ± 1.8	2.55 ± 0.15	3.22 ± 0.85
GAGAAA	2.38 ± 1.1	3.13 ± 0.99	3.4 ± 0.98
GCCTAT	2.77 ± 0.47	3.91 ± 0.98	6.22 ± 2.8
ACGAAA	1.79 ± 0.39	1.66 ± 0.37	2.72 ± 1.1
TTAGGG	0.357 ± 0.048	1.11 ± 0.86	2.15 ± 2.1
AGTCAC	4.5 ± 2.3	4.987 ± 0.032	7.1 ± 2.9
GCCTCC	2.78 ± 1.2	3.32 ± 0.14	5.33 ± 1.8

Sequence	relative kcat/Km [1]	relative kcat/Km [2]	relative kcat/Km [3]
GGCTAC	1.69 ± 1.4	1.98 ± 0.51	2.81 ± 1.3
TTTGAT	0.799 ± 0.12	1.01 ± 0.025	1.39 ± 0.26
TTCTGA	4.7 ± 2.6	5.18 ± 0.91	7.63 ± 2.7
CTCCGA	4.78 ± 2	5.35 ± 1.6	8.07 ± 3.3
AAGGGA			1.11 ± 0.65
CTCACC	2.93 ± 0.11	4.4 ± 1.5	6.21 ± 2.6
ATCTGC	3.18 ± 0.4	3.94 ± 1.9	6.13 ± 3
CGACCC		0.175 ± 0.13	1.47 ± 0.038
CTTTAG	2.44 ± 1.3	2.14 ± 0.24	3.51 ± 0.57
CAGCTT	2.22 ± 1.1	1.55 ± 0.38	2.33 ± 0.38
ATCGGC			1.97 ± 1.5
TTATAC	4.34 ± 1.3	5.2 ± 0.6	7.47 ± 2.9
TCGCAT	2.12 ± 0.11	3.11 ± 0.57	5.13 ± 2.3
TGGTCT			0.817 ± 0.39
GCCTTA	2.94 ± 1.2	3.35 ± 0.54	5.21 ± 1.5
TGGAGT			1.17 ± 1.1
GATCAT	2.26 ± 0.96	3.62 ± 0.21	5.17 ± 1.7
TACTCT	3.83 ± 0.27	4.7 ± 0.86	7.13 ± 3.3
AAATCA	1.55 ± 0.36	1.42 ± 0.17	1.8 ± 0.46
CACATC	2.93 ± 1	3.64 ± 0.86	5.53 ± 2.1
TGCTCC	2.19 ± 0.87	2.31 ± 0.43	2.87 ± 0.78
ATATAT	3 ± 0.9	4.49 ± 0.51	6.84 ± 3.3
CCCATA	2.83 ± 1.3	3.03 ± 0.6	4.43 ± 1.7
